High-throughput results deposited in PubChem by several laboratories.
V-ATPase pH: alters yeast V-ATPase proton transport; S. cerevisiae, pHLuorin cytosolic pH fluorescence; response, % at 10 µM; actives 0.37% (n = 350,000); AID 504577; in the data active means response mostly above about 7.3%, no sharp cut-off; inactive means mostly below about 5.4%; further: actives read high
NPR1 activator: GC-A (human) enzyme activation. HEK293 GC-A cells, cGMP TR-FRET, EC30 ANP; 0% at EC30 ANP, 100% saturating ANP. actives 0.14% (n = 370,000). activation, % at 10 µM. P16066; in the data active means activation above about 40%
Target sequence (P16066 whole entry, looked up): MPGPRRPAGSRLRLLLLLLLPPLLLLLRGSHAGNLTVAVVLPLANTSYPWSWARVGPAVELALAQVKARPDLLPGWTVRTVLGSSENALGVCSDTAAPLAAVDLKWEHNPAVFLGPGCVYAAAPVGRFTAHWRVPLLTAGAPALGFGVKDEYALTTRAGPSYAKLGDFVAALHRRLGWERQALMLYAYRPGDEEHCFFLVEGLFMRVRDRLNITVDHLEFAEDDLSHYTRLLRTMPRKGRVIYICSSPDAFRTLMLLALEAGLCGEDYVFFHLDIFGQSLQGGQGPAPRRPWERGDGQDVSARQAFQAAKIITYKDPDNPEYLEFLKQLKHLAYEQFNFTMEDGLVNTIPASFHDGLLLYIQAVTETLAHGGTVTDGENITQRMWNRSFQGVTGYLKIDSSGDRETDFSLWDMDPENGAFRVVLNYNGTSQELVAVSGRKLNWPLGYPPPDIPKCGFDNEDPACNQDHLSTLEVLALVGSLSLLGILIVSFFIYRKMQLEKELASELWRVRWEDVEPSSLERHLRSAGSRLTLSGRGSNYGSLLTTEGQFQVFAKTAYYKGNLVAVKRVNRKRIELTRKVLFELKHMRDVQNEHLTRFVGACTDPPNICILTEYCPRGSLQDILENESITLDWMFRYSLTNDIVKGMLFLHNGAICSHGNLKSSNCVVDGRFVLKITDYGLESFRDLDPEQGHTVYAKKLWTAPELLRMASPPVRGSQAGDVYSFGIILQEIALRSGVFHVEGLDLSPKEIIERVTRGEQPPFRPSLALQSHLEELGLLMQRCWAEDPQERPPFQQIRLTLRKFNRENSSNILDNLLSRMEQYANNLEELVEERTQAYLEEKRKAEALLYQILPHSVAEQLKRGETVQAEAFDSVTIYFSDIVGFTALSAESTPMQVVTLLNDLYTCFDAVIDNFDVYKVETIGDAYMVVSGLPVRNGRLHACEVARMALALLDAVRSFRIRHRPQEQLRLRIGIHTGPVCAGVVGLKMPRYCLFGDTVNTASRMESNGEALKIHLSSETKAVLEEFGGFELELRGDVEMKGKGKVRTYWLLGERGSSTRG
Efflux pump inh: antifungal efflux pump inhibition, Nile Red retention. S. cerevisiae Candida pump triplex. inhibition, % at 10 µM. actives 0.44% (n = 330,000). AID 485275;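 active means plate passing quality check with inhibition over a set limit, or well fluorescence over plate mean plus 4 SD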;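 further: Nile Red retained in pooled yeast measured as flow cytometry median fluorescence; 0% = buffer negative control and 100% = Enniatin B positive control; higher means more Nile Red kept so more efflux inhibition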
NSD2 inh: blocks human histone methyltransferase NSD2; O96028; NSD2 peptide methylation, AlphaScreen, 120 min; inhibition, % at 12.5 µM; actives 0.54% (n = 310,000); AID 743445; in the data active means inhibition above about 50%
GC-B act: GC-B (human) receptor activation; activation, % at 10 µM; HEK293-GC-B cells, CNP EC30, cGMP TR-FRET; 0% at EC30 CNP, 100% saturating CNP; P20594; AID 1920062; actives 0.11% (n = 370,000);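 active means activation at 10 µM reaching about 35% in either raw or pattern-adjusted values, limit read from the data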
Rce1 inh: blocks yeast Ras-converting enzyme | calls only | AID 2563 | actives 0.27% (n = 290,000) | yeast membranes, quenched prenylated peptide cleavage fluorescence | Q03530;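 active means fall in fluorescence gain of 50% or more versus controls, with final raw signal at or below 3038400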;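 further: plate controls were neutral control wells for no effect and wells lacking membranes for full effect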
Cmpd fluor yeast: flagged as fluorescent in efflux inhibitor counter-screen; shares compounds with Efflux pump inh; S. cerevisiae AD/pABC3, compound fluorescence, flow cytometry; fluorescence ratio to DMSO, % at 10 µM; actives 4% (n = 1,700);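 active means fluorescence ratio to DMSO above its plate's cutoff, the plate mean ratio plus 5 SD, cut at about 210% in these data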;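 further: unstained yeast with no Nile Red so the signal is compound autofluorescence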
CaMdr1 efflux inh: Candida Mdr1 efflux pump inhibition; shares compounds with Efflux pump inh; S. cerevisiae AD/CaMDR1, Nile Red efflux, flow cytometry; inhibition, % at 10 µM; actives 1% (n = 1,700); AID 588518; in the data active means inhibition above about 26%;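 further: 0% = DMSO vehicle and 100% = reference inhibitor; higher means more Nile Red retained so more efflux inhibition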
CaCdr2 efflux inh: inhibitors of Candida albicans Cdr2 efflux pump. Nile Red retention ratio vs DMSO, % at 10 µM. S. cerevisiae AD/CaCDR2, Nile Red retention, flow cytometry. actives 4% (n = 1,700). shares compounds with Efflux pump inh. AID 588520; in the data active means Nile Red retention ratio vs DMSO above about 190%;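 further: higher ratio means more blocking of Cdr2 efflux of the dye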
Cdr1 pump inh: Candida Cdr1 efflux pump inhibition; S. cerevisiae AD/CaCDR1, Nile Red efflux, flow cytometry; inhibition, % at 10 µM; actives 1% (n = 1,700); AID 588522; shares compounds with Efflux pump inh;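 active means inhibition above the screen-wide mean plus twice its standard deviation, cut at about 32% in these data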
* = called active by the depositor; i = inactive; . = not tested or not shown; + = active, no number. In the library only some 1.6% were active in any assay of this set; here they are far more common.

SMILES	V-ATPase pH	NPR1 activator	Efflux pump inh	NSD2 inh	GC-B act	Rce1 inh	Cmpd fluor yeast	CaMdr1 efflux inh	CaCdr2 efflux inh	Cdr1 pump inh
COC(=O)C[C@@H]1CC[C@H]2[C@H](COc3ccc(NC(=O)c4ccc(OC)cc4)cc3C(=O)N2C)O1	.	-2	.	.	11	.	.	.	.	.
O=C(Cn1nnc(-c2ccccc2F)n1)Nc1ccc(Cl)cc1	.	5	.	.	-3	.	.	.	.	.
O=C(O)Cc1ccc(NC(=O)c2ccc3c(c2)C(=O)N(Cc2ccccc2)C3=O)cc1	1	-1	.	-2	-1	.	.	.	.	.
O=C(COC(=O)c1ccc2c(c1)OCCO2)Nc1cccc(S(=O)(=O)N2CCOCC2)c1	0	-1	0.5*	-1	-1	i	104	0	105	0
COc1ccc(S(=O)(=O)N2CCOC2CNC(=O)C(=O)NCc2ccc3c(c2)OCO3)cc1OC (stereo not given)	0	1	0	-1	3	i	108	0	100	0
N#CCC(=O)N/N=C/c1cn(Cc2ccccc2C#N)c2ccccc12	5	2	0	13	-9	i	.	.	.	.
COc1cc(-c2cc(C(=O)Nc3cccc(C(C)=O)c3)c3ccccc3n2)cc(OC)c1OC	-2	11	2	.	5	i	.	.	.	.
O=C(Nc1ccc(Cl)cc1Cl)OC1CCC12CCC(c1ccccc1)CC2 (stereo not given)	.	-2	.	-1	-6	.	.	.	.	.
Cc1ccc(-c2cc(C(=O)Nc3ccc(S(=O)(=O)Nc4ncccn4)cc3)c3ccccc3n2)cc1	1	-9	8.2*	1	-8	i	101	0	83	0
COc1cc(/C=C/C(=O)OCC(=O)NCC2CCCO2)ccc1OCC#N (stereo not given)	-2	4	6.5*	0	1	i	98	0	90	0
COC(=O)[C@H](CCSC)NC(=O)NCc1ccccn1	1	3	0.8*	2	-1	i	105	0	112	0
CC1(C)Cc2c(sc(NC(=O)COc3ccc(Cl)cc3Cl)c2C(N)=O)C(C)(C)N1	0	4	0.6*	-2	-2	i	102	0	110	0
CCn1c(N2CCN(S(=O)(=O)c3ccc(OC)cc3)CC2)nc2ccccc21	3	-10	0	1	-10	i	.	.	.	.
Cc1ccc(C)c(S(=O)(=O)Nc2ccc(O)c(Sc3ncn[nH]3)c2)c1	2	-1	0	-1	1	i	105	0	97	0
CCOCc1nnc(NC(=O)COc2ccc3c(c2)OCO3)s1	-2	0	1.7*	1	-1	.	107	0	98	0
COC(=O)[C@]12C[C@H](CC(=O)NCc3ccc(OC)c(OC)c3)C(=O)N(Cc3ccco3)C1=C[C@H](C(C)C)O[C@@H]2C1CC1	.	2	.	.	10	.	.	.	.	.
O=C(CSc1ccc(-c2ccccc2)nn1)NC1CCCCC1	1	3	5.7*	-2	-2	i	98	0	95	0
COc1ccc(CCNC(=O)C2=CCN(S(=O)(=O)c3ccc(F)cc3)CC2)cc1OC	2	-4	0.4*	-2	-4	i	117	0	108	0
O=C(c1cc(-c2ccccc2Cl)nc2ccc(Br)cc12)N1CCN(c2ccccn2)CC1	0	-6	5.3*	-2	0	i	91	0	92	0
COc1ccc2c(c1)CN1CN(Cc3ccc(F)cc3)S(=O)(=O)CC21 (stereo not given)	.	-1	.	.	-6	.	.	.	.	.
FC(F)(F)c1cc(C(F)(F)F)c2ccc(N3CCN(c4ccc(Cl)cc4)CC3)nc2n1	-2	1	0	-2	6	i	.	.	.	.
CCc1ccc(-c2cc(C(=O)Nc3ccc(S(=O)(=O)NC(C)=O)cc3)c3ccccc3n2)cc1	4	4	0	11	-1	i	104	0	97	0
COC(=O)C1=C(C)N=c2s/c(=C/c3ccoc3)c(=O)n2C1c1ccccc1 (stereo not given)	-1	.	0.5*	.	.	i	140	0	121	0
CCN1CCN(CC(=O)Nc2cc(C(F)(F)F)ccc2OCCOC)CC1	1	-2	1.3*	0	0	i	104	0	107	0
O=C(O)CSc1nnc(-c2ccc3c(c2)OCO3)o1	-6	0	0	-1	3	i	.	.	.	.
SMILES	V-ATPase pH	NPR1 activator	Efflux pump inh	NSD2 inh	GC-B act	Rce1 inh	Cmpd fluor yeast	CaMdr1 efflux inh	CaCdr2 efflux inh	Cdr1 pump inh
O=C(CN1C(=O)CC(c2ccco2)Sc2ccccc21)Nc1ccc2c(c1)OCCO2 (stereo not given)	1	4	0.7*	0	2	i	101	0	96	0
NC1=NC[C@@H](Cc2ccc(O)cc2)N1CCCCC1CCCCC1	-3	2	1.0*	.	-2	i	111	0	116	0
CN(C)CCNS(=O)(=O)c1ccc(N2CCN(c3ccc(F)cc3)CC2)c([N+](=O)[O-])c1	3	-3	11*	19	-5	i	82	0	95	0
CCOC(=O)c1cnc(SC)nc1Oc1cccc(NC(=O)c2ccc(Cl)cc2)c1	1	-4	1.5*	-1	-3	i	105	0	116	1
COCCCn1c(=S)[nH]c2ccc(N3CCOCC3)cc2c1=O	3	-4	1.4*	0	-4	i	120	0	117	0
CC[n+]1c(/C=C/c2ccc(OC)c(OC)c2)ccc2ccccc21	1	-1	0.7*	3	-6	i	177	0	107	0
COC(=O)[C@]12C[C@H](CC(=O)NCC3CCCCC3)C(=O)N(Cc3ccco3)C1=C[C@H](C1CCCC1)O[C@@H]2C	.	-25	.	.	-23	.	.	.	.	.
COc1cc(-c2cc(C(=O)Nc3ccc(O)cc3)c3ccccc3n2)cc(OC)c1OC	-4	10	0	-3	13	i	102	0	98	0
COc1ccc(S(=O)(=O)N2CCCCC2)cc1NC(=O)c1ccc(CS(C)(=O)=O)cc1	-4	-4	1.1*	.	2	.	113	0	112	0
COc1ccc(N2CCN(CCCNC(=O)CCOC(C)(C)C)CC2)cc1	.	-1	.	-2	2	.	.	.	.	.
